According to PubChem BioAssay (Tox21):
Inconclusive results are not listed. Activity calls are given as the source filed them. Unless noted, calls come from the whole dose curve; as a rule, active = well fitted curve in the direction sought with a large enough effect in the repeat runs; inconclusive = weak or mixed curves; inactive = no such curve, though single readings can be large; an effect the other way counts as inactive or inconclusive.

Columns and labels:
[1] = qHTS assay to identify small molecule agonists of the RXR signaling pathway - cell viability counter screen (AID 1159529);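 note: HEK 293T cells carrying an RXR-alpha UAS beta-lactamase reporter; series mostly up to about 77 µM; nearly all actives have a fitted effect of over 50% in size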
Outline: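 RXR-alpha-UAS-bla HEK 293T cells in medium with 2% charcoal-stripped FBS were preincubated 5 hr, then exposed to compounds for 16 hr at 37 C. Viability was read as CellTiter-Glo luminescence after 30 min at room temperature.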

[2] = qHTS assay to identify small molecule antagonists of the retinoid acid receptor (RAR) signaling pathway - cell viability counter screen (AID 1159551); note: nearly all actives have a fitted effect of over 35% in size
Outline: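 C3RL4 RARE-luciferase cells, 1,000/well, incubated overnight, then dosed with compound plus 1 uM retinol (final). After 6 hr at 37 C, viability read by CellTiter-Glo ATP luminescence following 30 min at room temperature.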

[3] = qHTS assay to identify small molecule antagonists of the retinoic acid receptor (RAR) signaling pathway (AID 1159552; note: nearly all actives have a fitted effect of over 50% in size; note: potency is the fitted concentration of half-maximal effect)
Outline: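 RARE-luc C3RL4 cells; cpds + 1 uM (final) retinol, 6 hr, 37 C/5% CO2; luciferase reagent, 30 min RT, luminescence readout. Inhibitors of retinol-driven signal scored.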

[4] = qHTS assay to identify small molecule agonists of the retinoic acid receptor (RAR) signaling pathway (AID 1159553)
Outline: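 C3RL4 RARE-luciferase cells were seeded at 1,000/well and grown overnight at 37 C, then exposed to compounds for 6 hr at 37 C, 5% CO2. Luciferase reagent was added and luminescence was read after 30 min at room temperature.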

[5] = qHTS assay to identify small molecule antagonists of the estrogen related receptor (ERR) signaling pathway from Tox21 library - cell viability counter screen (AID 1224834); note: nearly all actives have a fitted effect of over 30% in size
Outline: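 ERR reporter cells, 2,000 per well, rested 6 h, then exposed to compound in DMSO for 17.5 hours at 37 C. Viability read as fluorescence after 30 min with CellTiter-Fluor.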

[6] = target: Luciferin 4-monooxygenase (Photinus pyralis) (UniProt P08659); assay: qHTS assay to identify small molecule inhibitors of firefly luciferase (AID 1224835); note: series mostly up to about 120 µM; nearly all actives have a fitted effect of over 25% in size
Outline: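 Quantitative HTS format; KM concentrations of both substrates. Purified P. pyralis FLuc activity quantified from luminescence images.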

[7] = qHTS assay to identify small molecule agonists of the constitutive androstane receptor (CAR) signaling pathway - cell viability counter screen (AID 1224836); note: series mostly up to about 92 µM; nearly all actives have a fitted effect of over 45% in size
Outline: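 HepG2 cells stably carrying hCAR and a CYP2B6-2.2kb reporter were plated 4 h, then given compounds at 15 concentrations plus PK11195 (final 0.75 uM). After 23 h at 37 C, viability was read by CellTiter-Fluor fluorescence.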

[8] = qHTS assay to identify small molecule antagonists of the constitutive androstane receptor (CAR) signaling pathway - cell viability counter screen (AID 1224837); note: series mostly up to about 92 µM; nearly all actives have a fitted effect of over 45% in size
Outline: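 HepG2 cells stably carrying hCAR and CYP2B6-2.2kb reporter, stimulated with 50 nM CITCO and compounds at 15 concentrations for 23 h at 37 C. Viability measured by CellTiter-Fluor fluorescence.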

[9] = target: Nuclear receptor subfamily 1 group I member 3 (Homo sapiens) (UniProt Q14994); assay: qHTS assay to identify small molecule antagonists of the constitutive androstane receptor (CAR) signaling pathway (AID 1224838); note: nearly all actives have a fitted effect of over 40% in size
Outline: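 HepG2 cells stably carrying hCAR and a CYP2B6-2.2kb luciferase reporter, seeded 4 hrs before compound (15 concentrations). Stimulated with 50 nM CITCO for 24 hr at 37 C. ONE-Glo luminescence read after 30 min at room temperature.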

[10] = target: Nuclear receptor subfamily 1 group I member 3 (Homo sapiens) (UniProt Q14994); assay: qHTS assay to identify small molecule agonists of the constitutive androstane receptor (CAR) signaling pathway (AID 1224839); note: series mostly up to about 92 µM; nearly all actives have a fitted effect of over 15% in size
Outline: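 HepG2 cells stably expressing hCAR and a CYP2B6-2.2kb luciferase reporter were treated with compounds at 15 concentrations plus 0.75 uM PK11195 (final) for 24 h at 37 C; luminescence was read after ONE-Glo addition.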

[11] = qHTS assay to identify small molecule antagonists of the estrogen related receptor signaling pathway with the pleiotropic PPARgamma coactivator (PGC) from Tox21 10K library - cell viability counter screen (AID 1224840; active = well fitted cell-killing curve with a large enough effect in the repeat runs, not every such curve was filed as active; note: nearly all actives have a fitted effect of over 40% in size)
Outline: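 PGC/ERR cells (2,000/well) plated 6 h, then compound-treated for 17.5 h at 37 C. Viability measured by CellTiter-Fluor fluorescence after 30 min at 37 C, multiplexed with the pathway assay.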

[12] = target: Thyrotropin receptor (Homo sapiens) (UniProt P16473); assay: qHTS assay to identify small molecule agonists of the thyroid stimulating hormone receptor (TSHR) signaling pathway (AID 1224843; calls by dose curve; note: nearly all actives have a fitted effect of over 45% in size)
Outline: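 TSHR-expressing HEK293 cells (800 per well) were exposed to compounds for 30 min at room temperature. cAMP was then detected by HTRF competition with cAMP-d2 and anti-cAMP cryptate, read after 1 h at room temperature. Fifteen concentrations, triplicate.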

[13] = qHTS assay to identify small molecule antagonists of the estrogen related receptor signaling pathway with the pleiotropic PPARgamma coactivator (PGC) from Tox21 10K library (AID 1224841; call rule not given here; note: series mostly up to about 92 µM; actives are mostly falling curves and most rising ones were filed inactive; nearly all actives have a fitted effect of over 50% in size)
Outline: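 PGC/ERR cell line, 2,000 cells/well, pre-incubated 6 hours at 37 C, then exposed to compounds for 18 hours at 37 C; luciferase read with One-Glo luminescence after 30 min at room temperature.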

[14] = qHTS assay to identify small molecule agonists of the estrogen related receptor signaling pathway with the pleiotropic PPARgamma coactivator (PGC) from Tox21 10K library (AID 1224842); note: nearly all actives have a fitted effect of over 15% in size
Outline: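 PGC/ERR reporter cells (NTP line) were seeded 2,000 per well, rested 6 h at 37 C/5% CO2, then pin-dosed with compounds in DMSO for 18 h at 37 C; luciferase read by One-Glo luminescence after 30 min at room temperature.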
% is set by controls: 0 for no effect and ±100 for the full control effect.

Luciferin 4-monooxygenase (Photinus pyralis), sequence (P08659 whole entry, looked up): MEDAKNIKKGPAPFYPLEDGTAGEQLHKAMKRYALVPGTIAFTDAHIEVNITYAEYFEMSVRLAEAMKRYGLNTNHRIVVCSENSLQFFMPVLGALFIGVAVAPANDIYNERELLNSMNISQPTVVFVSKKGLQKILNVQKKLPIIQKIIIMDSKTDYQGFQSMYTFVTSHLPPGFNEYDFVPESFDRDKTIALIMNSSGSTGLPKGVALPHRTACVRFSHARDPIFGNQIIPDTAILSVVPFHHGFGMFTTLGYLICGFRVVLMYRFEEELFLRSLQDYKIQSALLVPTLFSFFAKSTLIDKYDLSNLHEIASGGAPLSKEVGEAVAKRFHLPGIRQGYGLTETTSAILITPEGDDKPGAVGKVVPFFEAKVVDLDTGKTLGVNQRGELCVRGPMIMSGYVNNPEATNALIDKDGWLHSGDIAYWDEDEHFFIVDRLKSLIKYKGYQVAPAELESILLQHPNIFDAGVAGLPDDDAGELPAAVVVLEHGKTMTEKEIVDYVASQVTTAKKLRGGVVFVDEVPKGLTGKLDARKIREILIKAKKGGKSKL
Nuclear receptor subfamily 1 group I member 3 (Homo sapiens), sequence (Q14994 whole entry, looked up): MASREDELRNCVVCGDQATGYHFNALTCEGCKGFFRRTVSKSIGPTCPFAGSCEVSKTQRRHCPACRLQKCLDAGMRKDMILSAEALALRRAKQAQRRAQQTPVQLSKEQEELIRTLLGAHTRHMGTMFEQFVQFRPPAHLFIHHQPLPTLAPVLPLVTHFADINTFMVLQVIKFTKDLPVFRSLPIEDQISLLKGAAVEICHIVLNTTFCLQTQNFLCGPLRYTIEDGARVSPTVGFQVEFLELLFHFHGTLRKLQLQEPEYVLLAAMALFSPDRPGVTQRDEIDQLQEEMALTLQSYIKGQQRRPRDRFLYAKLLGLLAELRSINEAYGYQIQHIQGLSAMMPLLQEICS
Thyrotropin receptor (Homo sapiens), sequence (P16473 whole entry, looked up): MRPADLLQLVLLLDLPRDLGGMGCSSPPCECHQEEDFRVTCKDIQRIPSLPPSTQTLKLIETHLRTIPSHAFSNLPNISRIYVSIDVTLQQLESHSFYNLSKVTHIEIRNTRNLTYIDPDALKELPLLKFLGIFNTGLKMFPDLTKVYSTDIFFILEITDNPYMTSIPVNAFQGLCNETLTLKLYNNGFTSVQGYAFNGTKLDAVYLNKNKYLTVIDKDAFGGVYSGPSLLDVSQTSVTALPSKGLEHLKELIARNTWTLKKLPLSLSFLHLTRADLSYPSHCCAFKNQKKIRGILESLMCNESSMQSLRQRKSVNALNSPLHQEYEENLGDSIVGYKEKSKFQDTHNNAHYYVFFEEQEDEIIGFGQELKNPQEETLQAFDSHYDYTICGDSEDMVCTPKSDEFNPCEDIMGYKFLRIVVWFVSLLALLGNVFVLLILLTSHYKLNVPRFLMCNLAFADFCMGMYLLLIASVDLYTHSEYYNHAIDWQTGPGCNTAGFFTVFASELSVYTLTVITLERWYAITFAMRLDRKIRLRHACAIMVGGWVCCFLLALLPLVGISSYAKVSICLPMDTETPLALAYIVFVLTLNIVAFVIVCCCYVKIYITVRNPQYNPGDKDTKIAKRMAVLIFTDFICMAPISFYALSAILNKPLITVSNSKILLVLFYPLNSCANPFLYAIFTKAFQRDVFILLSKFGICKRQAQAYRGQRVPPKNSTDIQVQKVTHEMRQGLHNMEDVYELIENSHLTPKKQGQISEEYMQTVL

C[C@@H](N)[C@@H](O)c1ccccc1
inactive: Potency [1] | Potency [2] | Potency [3] | Potency [4] | Potency [5] | Potency [6] | Potency [7] | Potency [8] | Potency [9] | Potency [10] | Potency [11] | Potency [12]

COP(=O)(O)OC
inactive: Potency [1] | Potency [2] | Potency [3] | Potency [4] | Potency [5] | Potency [6] | Potency [7] | Potency [8] | Potency [9] | Potency [10] | Potency [12]

O=C(Cl)CCl
inactive: Potency [1] | Potency [2] | Potency [3] | Potency [4] | Potency [5] | Potency [6] | Potency [7] | Potency [8] | Potency [9] | Potency [10] | Potency [11] | Potency [12]

CCN1CCCC1CNC(=O)C(O)(c1ccccc1)c1ccccc1 (centres undefined)
inactive: Potency [1] | Potency [2] | Potency [3] | Potency [4] | Potency [5] | Potency [6] | Potency [7] | Potency [8] | Potency [9] | Potency [10] | Potency [11] | Potency [12]

ClCCN1CCCC1
inactive: Potency [1] | Potency [2] | Potency [3] | Potency [4] | Potency [5] | Potency [6] | Potency [7] | Potency [8] | Potency [9] | Potency [10] | Potency [11] | Potency [12]

C=CCc1cc(OC)c2c(c1)OCO2
inactive: Potency [1] | Potency [2] | Potency [3] | Potency [4] | Potency [5] | Potency [6] | Potency [7] | Potency [8] | Potency [9] | Potency [10] | Potency [11] | Potency [12]

O=C(Cl)OCc1ccccc1
inactive: Potency [1] | Potency [2] | Potency [3] | Potency [4] | Potency [5] | Potency [6] | Potency [7] | Potency [8] | Potency [9] | Potency [10] | Potency [13] | Potency [14] | Potency [12]

COc1cc(CCN)cc(OC)c1OC
inactive: Potency [1] | Potency [2] | Potency [3] | Potency [4] | Potency [5] | Potency [6] | Potency [7] | Potency [8] | Potency [9] | Potency [10] | Potency [12]

CN(C)CCc1c[nH]c2cccc(OP(=O)(O)O)c12
inactive: Potency [1] | Potency [2] | Potency [3] | Potency [4] | Potency [5] | Potency [6] | Potency [7] | Potency [8] | Potency [11]

O=C/C=C/c1ccco1
inactive: Potency [1] | Potency [2] | Potency [3] | Potency [4] | Potency [5] | Potency [6] | Potency [7] | Potency [8] | Potency [10] | Potency [11]

C[C@]12C=CC(=O)C=C1CC[C@@H]1[C@@H]2CC[C@@]2(C)[C@H]1CC[C@]2(C)O
inactive: Potency [1] | Potency [2] | Potency [3] | Potency [4] | Potency [5] | Potency [6] | Potency [7] | Potency [8] | Potency [10] | Potency [11] | Potency [13] | Potency [14] | Potency [12]

CCCCCCC1CCOC1=O (centres undefined)
inactive: Potency [1] | Potency [2] | Potency [3] | Potency [4] | Potency [5] | Potency [6] | Potency [7] | Potency [8] | Potency [10] | Potency [11] | Potency [13] | Potency [14] | Potency [12]

O=C(NC(=O)c1c(F)cccc1F)Nc1cc(Cl)c(F)c(Cl)c1F
inactive: Potency [1] | Potency [2] | Potency [3] | Potency [4] | Potency [5] | Potency [6] | Potency [7] | Potency [8] | Potency [10] | Potency [11] | Potency [12]

O=P(O)(O)c1ccccc1
inactive: Potency [1] | Potency [2] | Potency [3] | Potency [4] | Potency [5] | Potency [6] | Potency [7] | Potency [8] | Potency [10] | Potency [11] | Potency [12]

Cc1cccc2sc3nncn3c12
inactive: Potency [1] | Potency [2] | Potency [3] | Potency [4] | Potency [5] | Potency [6] | Potency [7] | Potency [8] | Potency [9] | Potency [12]

c1ccc2c(c1)CCNC2
inactive: Potency [1] | Potency [2] | Potency [3] | Potency [4] | Potency [5] | Potency [6] | Potency [7] | Potency [8] | Potency [10] | Potency [11] | Potency [13] | Potency [14] | Potency [12]

CC1=C2[C@H]3OC(=O)[C@@H](C)[C@@H]3CC[C@@]2(C)C=CC1=O
inactive: Potency [1] | Potency [2] | Potency [3] | Potency [4] | Potency [5] | Potency [6] | Potency [7] | Potency [8] | Potency [11] | Potency [13] | Potency [14]

Clc1cc2c(cc1Cl)Oc1cc(Cl)c(Cl)cc1O2
inactive: activity change, negative = cytotoxicity [1] -1.01% [at 0.29 µM] | activity change, negative = cytotoxicity [2] 3.92% [at 0.349 µM] | activity, negative = inhibition [3] -3.48% [at 0.349 µM] | activation [4] -1.63% [at 0.338 µM] | viability change, negative = cytotoxic [5] -2.52% [at 0.349 µM] | activity change, negative = inhibition [6] -7.47% [at 0.435 µM] | viability change, negative = cytotoxic [7] -0.641% [at 0.349 µM] | activity change, negative = cytotoxicity [8] -2.86% [at 0.349 µM] | activity, negative = inhibition [9] 103% [at 0.349 µM] | viability change, negative = cytotoxic [11] -1.69% [at 0.349 µM] | activation [12] 10.3% [at 0.349 µM]

COc1ccc(CN2CCNCC2)c(OC)c1OC
inactive: Potency [1] | Potency [2] | Potency [3] | Potency [4] | Potency [5] | Potency [6] | Potency [7] | Potency [8] | Potency [9] | Potency [13] | Potency [14]

Cc1ccc(Cl)c(O)c1
inactive: Potency [1] | Potency [2] | Potency [3] | Potency [4] | Potency [5] | Potency [6] | Potency [7] | Potency [8] | Potency [10] | Potency [11] | Potency [13] | Potency [14] | Potency [12]

CN(CCO)CCO
inactive: Potency [1] | Potency [2] | Potency [3] | Potency [4] | Potency [5] | Potency [6] | Potency [7] | Potency [8] | Potency [10] | Potency [11] | Potency [12]

N#CC(Br)(Br)C(N)=O
inactive: Potency [1] | Potency [2] | Potency [4] | Potency [5] | Potency [6] | Potency [7] | Potency [8] | Potency [11]
active: Potency [3] 4.86 µM

Cl/C=C/CCl
inactive: Potency [1] | Potency [2] | Potency [3] | Potency [4] | Potency [5] | Potency [6] | Potency [7] | Potency [8] | Potency [10] | Potency [13] | Potency [14] | Potency [12]

C=CCCC#N
inactive: Potency [1] | Potency [2] | Potency [3] | Potency [4] | Potency [5] | Potency [6] | Potency [7] | Potency [8] | Potency [10] | Potency [11] | Potency [12]
